# PubChem BioAssay (Tox21)
# Where “and” joins values, the source holds several entries; their conditions need not be identical. Equal values may be shown once. Records with an inconclusive call do not appear. A call without a number means that no potency is given here. Some compounds were tested as several samples or in several runs, with calls that do not always agree. Calls of active or inactive are those of the source. The call rests on the fitted dose curve; in most records, active means well fitted curve in the direction sought with a large enough effect in the repeat runs; inconclusive means weak or mixed curves; inactive means no such curve, though single readings can be large; an effect the other way counts as inactive or inconclusive.
# Key:
# [1] = Human pregnane X receptor (PXR) small molecule agonists, qHTS cell viability counter screen (AID 1346977); further: nearly all actives have a fitted effect of over 50% in size; further: potency means the concentration at half of the fitted maximal effect
# Summary of the method: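 PXR-Luc HepG2, 2,000 cells/well, 5% charcoal-stripped FBS; 5hr settle; cpd 24hr, 37C/5% CO2; CellTiter-Fluor at 23hr, read 1hr later (fluorescence).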
# [2] = Caspase-3/7 induction in HepG2 cells by small molecules, qHTS assay (AID 1346978); further: nearly all actives have a fitted effect of over 15% in size; further: potency means the concentration at half of the fitted maximal effect
# Summary of the method: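 Caspase-3/7 induction was measured by Caspase-Glo 3/7 luminescence (30 min, room temperature) after a 17 hr compound exposure of wild-type HepG2 cells seeded at 2,000 per well and pre-incubated 5 hr.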
# [3] = Caspase-3/7 induction in CHO-K1 cells by small molecules, qHTS cell viability counter screen (AID 1346979); further: nearly all actives have a fitted effect of over 35% in size; further: potency means the concentration at half of the fitted maximal effect
# Summary of the method: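 Cells (CHO-K1, wild type) are plated at 1,500 per well and incubated 5hr. Test compounds in DMSO are then pinned in, followed by 16hr at 37C and 5% CO2. Viability is read by CellTiter-Fluor fluorescence after 1hr.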
# [4] = Caspase-3/7 induction in CHO-K1 cells by small molecules, qHTS assay (AID 1346980); further: nearly all actives have a fitted effect of over 15% in size; further: potency means the concentration at half of the fitted maximal effect
# Summary of the method: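 Luminescent Caspase-Glo 3/7 read (30min, room temperature) quantified apoptosis induction. Cells were wild-type CHO-K1, treated with compound for 17hr at 37 C and 5% CO2.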
# [5] = Caspase-3/7 induction in HepG2 cells by small molecules, qHTS cell viability counter screen (AID 1346981); further: nearly all actives have a fitted effect of over 30% in size; further: potency means the concentration at half of the fitted maximal effect
# Summary of the method: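 Multiplexed with the caspase-3/7 assay: HepG2 cells, 16 hr compound treatment, CellTiter-Fluor viability detection by fluorescence.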
# [6] = biological target: Nuclear receptor subfamily 1 group I member 2 (Homo sapiens) (UniProt O75469); assay: Human pregnane X receptor (PXR) small molecule agonists, qHTS assay (AID 1346982); further: nearly all actives have a fitted effect of over 35% in size; further: potency means the concentration at half of the fitted maximal effect
# Sequence of Nuclear receptor subfamily 1 group I member 2 (Homo sapiens) (O75469 whole entry, looked up): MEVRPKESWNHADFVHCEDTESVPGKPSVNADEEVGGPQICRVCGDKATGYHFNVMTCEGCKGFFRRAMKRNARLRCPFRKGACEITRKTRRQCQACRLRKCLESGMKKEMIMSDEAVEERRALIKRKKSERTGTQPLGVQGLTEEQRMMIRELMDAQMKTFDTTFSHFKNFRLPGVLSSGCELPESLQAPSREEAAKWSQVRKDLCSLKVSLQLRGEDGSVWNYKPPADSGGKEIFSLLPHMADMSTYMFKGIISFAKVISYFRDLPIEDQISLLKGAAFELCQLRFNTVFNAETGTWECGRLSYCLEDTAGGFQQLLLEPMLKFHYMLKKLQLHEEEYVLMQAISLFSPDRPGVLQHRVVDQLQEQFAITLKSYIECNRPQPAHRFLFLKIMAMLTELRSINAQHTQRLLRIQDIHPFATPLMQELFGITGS
# Summary of the method: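 We seeded PXR-Luc HepG2 cells in assay medium containing 5% charcoal-stripped FBS, added compounds 5 hr later, incubated 24 hr, and read luminescence with ONE-Glo reagent.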
# [7] = biological target: Cytochrome P450 2D6 (Homo sapiens) (UniProt P10635); assay: Cytochrome P450 Family 2 Subfamily D Member 6 (CYP2D6) small molecule antagonists: luciferase reporter qHTS assay (AID 1671196); further: nearly all actives have a fitted effect of over 50% in size; further: potency means the concentration at half of the fitted maximal effect
# Sequence of Cytochrome P450 2D6 (Homo sapiens) (P10635 whole entry, looked up): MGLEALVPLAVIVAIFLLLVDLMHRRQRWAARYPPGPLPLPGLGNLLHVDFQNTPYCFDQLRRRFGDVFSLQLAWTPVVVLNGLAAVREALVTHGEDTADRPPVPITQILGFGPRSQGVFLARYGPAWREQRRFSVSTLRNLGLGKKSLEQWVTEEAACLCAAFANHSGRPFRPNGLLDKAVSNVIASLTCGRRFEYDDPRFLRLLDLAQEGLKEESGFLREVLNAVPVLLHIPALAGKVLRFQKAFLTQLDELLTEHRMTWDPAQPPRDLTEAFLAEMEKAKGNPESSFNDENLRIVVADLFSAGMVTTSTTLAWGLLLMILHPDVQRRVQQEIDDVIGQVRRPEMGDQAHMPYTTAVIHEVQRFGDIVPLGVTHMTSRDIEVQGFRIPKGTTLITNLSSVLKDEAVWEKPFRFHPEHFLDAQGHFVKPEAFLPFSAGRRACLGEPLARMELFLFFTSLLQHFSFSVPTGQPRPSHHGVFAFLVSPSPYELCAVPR
# Summary of the method: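 Luminescence (RLU), read 20 min after detection reagent, indicated CYP2D6 conversion of proluciferin to luciferin during a 1 h NADPH-dependent reaction at room temperature.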
# [8] = biological target: Cytochrome P450 2C19 (Homo sapiens) (UniProt P33261); assay: Cytochrome P450 Family 2 Subfamily C Member 19 (CYP2C19) small molecule antagonists: luciferase reporter qHTS assay (AID 1671197); further: nearly all actives have a fitted effect of over 65% in size; further: potency means the concentration at half of the fitted maximal effect
# Sequence of Cytochrome P450 2C19 (Homo sapiens) (P33261 whole entry, looked up): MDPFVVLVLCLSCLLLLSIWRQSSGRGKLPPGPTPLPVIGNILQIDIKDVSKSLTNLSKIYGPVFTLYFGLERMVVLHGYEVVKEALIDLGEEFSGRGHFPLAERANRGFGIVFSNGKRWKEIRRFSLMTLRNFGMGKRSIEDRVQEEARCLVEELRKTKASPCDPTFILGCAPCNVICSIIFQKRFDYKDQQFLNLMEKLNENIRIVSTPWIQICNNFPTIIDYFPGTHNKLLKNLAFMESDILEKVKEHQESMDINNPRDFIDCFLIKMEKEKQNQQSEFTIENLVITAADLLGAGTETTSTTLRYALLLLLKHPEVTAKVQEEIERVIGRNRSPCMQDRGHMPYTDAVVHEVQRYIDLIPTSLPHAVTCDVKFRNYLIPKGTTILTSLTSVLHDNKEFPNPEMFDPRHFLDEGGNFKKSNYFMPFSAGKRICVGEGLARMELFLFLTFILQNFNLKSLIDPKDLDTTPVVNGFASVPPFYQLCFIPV
# Summary of the method: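 CYP2C19 P450-Glo, 1536-well qHTS. Cpd + enzyme/proluciferin substrate 10 min RT; + NADPH regen, 37C 1 h; stop with luciferin detection reagent, 20 min RT, luminescence (RLU). Pos ctrl ketoconazole.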
# [9] = biological target: Cytochrome P450 2C9 (Homo sapiens) (UniProt P11712); assay: Cytochrome P450 Family 2 Subfamily C Member 9 (CYP2C9) small molecule antagonists: luciferase reporter qHTS assay (AID 1671198); further: nearly all actives have a fitted effect of over 50% in size; further: potency means the concentration at half of the fitted maximal effect
# Sequence of Cytochrome P450 2C9 (Homo sapiens) (P11712 whole entry, looked up): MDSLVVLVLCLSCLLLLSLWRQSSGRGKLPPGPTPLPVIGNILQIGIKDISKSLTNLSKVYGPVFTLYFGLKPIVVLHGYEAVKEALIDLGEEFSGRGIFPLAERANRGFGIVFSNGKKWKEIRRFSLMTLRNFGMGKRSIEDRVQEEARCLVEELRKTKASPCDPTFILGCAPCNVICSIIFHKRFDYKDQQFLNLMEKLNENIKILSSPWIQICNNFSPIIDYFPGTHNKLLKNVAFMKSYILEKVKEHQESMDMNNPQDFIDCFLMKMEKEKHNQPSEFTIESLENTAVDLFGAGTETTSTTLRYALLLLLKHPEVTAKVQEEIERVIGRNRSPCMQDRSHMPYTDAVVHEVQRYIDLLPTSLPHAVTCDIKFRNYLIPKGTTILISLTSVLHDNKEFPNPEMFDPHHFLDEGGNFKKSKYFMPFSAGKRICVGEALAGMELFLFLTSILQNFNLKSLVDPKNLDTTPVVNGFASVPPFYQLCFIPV
# Summary of the method: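 Enzyme-substrate mix preincubated with compound 10 min at room temperature; reaction started with NADPH regeneration solution, 1 h 37C. Luminescent luciferin product read after 20 min detection reagent.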
# [10] = biological target: Cytochrome P450 1A2 (Homo sapiens) (UniProt P05177); assay: Cytochrome P450 Family 1 Subfamily A Member 2 (CYP1A2) small molecule antagonists: luciferase reporter qHTS assay (AID 1671199); further: nearly all actives have a fitted effect of over 50% in size; further: potency means the concentration at half of the fitted maximal effect
# Sequence of Cytochrome P450 1A2 (Homo sapiens) (P05177 whole entry, looked up): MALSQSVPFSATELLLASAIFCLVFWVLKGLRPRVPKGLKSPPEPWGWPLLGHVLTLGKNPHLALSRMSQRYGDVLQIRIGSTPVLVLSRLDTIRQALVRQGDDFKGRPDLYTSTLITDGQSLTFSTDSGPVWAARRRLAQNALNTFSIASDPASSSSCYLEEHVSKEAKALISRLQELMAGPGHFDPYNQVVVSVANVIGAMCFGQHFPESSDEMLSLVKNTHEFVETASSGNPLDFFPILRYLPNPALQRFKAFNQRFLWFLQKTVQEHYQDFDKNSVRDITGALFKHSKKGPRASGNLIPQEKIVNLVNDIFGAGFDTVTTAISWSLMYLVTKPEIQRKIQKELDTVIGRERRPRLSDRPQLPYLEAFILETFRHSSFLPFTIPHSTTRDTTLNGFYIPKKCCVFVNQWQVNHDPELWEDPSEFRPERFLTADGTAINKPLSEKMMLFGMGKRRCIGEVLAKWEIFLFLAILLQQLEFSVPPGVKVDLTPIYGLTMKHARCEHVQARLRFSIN
# Summary of the method: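 CYP1A2 turnover of a luminogenic substrate was quantified after 1 h with NADPH regeneration at room temperature. Furafylline served as positive control.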
# [11] = biological target: Voltage-gated inwardly rectifying potassium channel KCNH2 (Homo sapiens) (UniProt Q12809); assay: Human Ether-a-go-go-Related Gene (hERG) channel small molecule antagonists: fluorescence cell-based qHTS assay (AID 1671200); further: nearly all actives have a fitted effect of over 50% in size; further: potency means the concentration at half of the fitted maximal effect
# Sequence of Voltage-gated inwardly rectifying potassium channel KCNH2 (Homo sapiens) (Q12809 whole entry, looked up): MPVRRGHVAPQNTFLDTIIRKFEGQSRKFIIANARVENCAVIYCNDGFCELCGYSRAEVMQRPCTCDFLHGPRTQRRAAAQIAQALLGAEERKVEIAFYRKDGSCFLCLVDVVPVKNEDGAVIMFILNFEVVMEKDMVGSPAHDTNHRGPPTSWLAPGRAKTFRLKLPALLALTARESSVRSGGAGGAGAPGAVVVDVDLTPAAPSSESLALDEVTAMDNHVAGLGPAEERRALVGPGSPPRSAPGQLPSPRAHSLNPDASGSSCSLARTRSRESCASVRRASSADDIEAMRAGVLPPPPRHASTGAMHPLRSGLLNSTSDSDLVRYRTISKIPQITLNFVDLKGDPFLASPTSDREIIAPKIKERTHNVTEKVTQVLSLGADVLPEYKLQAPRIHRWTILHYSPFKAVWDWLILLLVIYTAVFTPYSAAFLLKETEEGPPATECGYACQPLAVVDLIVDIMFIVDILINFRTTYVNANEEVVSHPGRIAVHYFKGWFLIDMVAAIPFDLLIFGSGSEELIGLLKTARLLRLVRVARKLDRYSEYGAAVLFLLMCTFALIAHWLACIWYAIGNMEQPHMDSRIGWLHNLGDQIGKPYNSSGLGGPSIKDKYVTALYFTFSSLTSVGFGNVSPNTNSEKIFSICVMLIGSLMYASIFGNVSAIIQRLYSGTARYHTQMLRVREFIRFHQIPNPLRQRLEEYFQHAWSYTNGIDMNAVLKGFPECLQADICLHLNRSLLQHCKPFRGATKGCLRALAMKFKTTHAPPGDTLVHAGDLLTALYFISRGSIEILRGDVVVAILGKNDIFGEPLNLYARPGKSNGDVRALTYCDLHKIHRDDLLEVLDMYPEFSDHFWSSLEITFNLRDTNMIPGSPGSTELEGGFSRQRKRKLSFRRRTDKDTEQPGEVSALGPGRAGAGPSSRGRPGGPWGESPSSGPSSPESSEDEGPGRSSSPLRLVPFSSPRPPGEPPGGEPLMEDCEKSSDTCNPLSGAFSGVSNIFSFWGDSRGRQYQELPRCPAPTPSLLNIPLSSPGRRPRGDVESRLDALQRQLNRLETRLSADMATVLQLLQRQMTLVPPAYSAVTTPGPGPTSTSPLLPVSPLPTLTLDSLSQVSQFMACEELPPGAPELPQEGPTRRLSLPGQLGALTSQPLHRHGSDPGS
# Summary of the method: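 Channel function was assessed by thallium flux. Cells seeded the previous day and kept at 37 C took up FluxOR II dye over 1 h in the dark at room temperature, then sat another 10 min before stimulation.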
# [12] = biological target: Cytochrome P450 3A4 (Homo sapiens) (UniProt P08684); assay: Cytochrome P450 Family 3 Subfamily A Member 4 (CYP3A4) small molecule antagonists: luciferase reporter qHTS assay (AID 1671201); further: nearly all actives have a fitted effect of over 50% in size; further: potency means the concentration at half of the fitted maximal effect
# Sequence of Cytochrome P450 3A4 (Homo sapiens) (P08684 whole entry, looked up): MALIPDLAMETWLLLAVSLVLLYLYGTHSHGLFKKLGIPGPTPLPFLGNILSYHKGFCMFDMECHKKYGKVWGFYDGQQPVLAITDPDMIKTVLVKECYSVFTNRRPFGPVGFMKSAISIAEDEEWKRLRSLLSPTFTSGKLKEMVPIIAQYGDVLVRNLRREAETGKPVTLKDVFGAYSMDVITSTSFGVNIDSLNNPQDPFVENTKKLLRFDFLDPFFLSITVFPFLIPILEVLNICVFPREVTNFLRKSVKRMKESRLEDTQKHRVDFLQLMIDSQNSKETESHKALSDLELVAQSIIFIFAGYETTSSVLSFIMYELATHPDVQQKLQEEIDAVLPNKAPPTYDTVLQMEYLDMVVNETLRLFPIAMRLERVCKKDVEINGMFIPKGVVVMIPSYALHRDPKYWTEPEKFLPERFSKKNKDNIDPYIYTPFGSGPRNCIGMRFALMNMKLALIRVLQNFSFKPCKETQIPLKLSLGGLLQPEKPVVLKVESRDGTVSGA
# Summary of the method: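 Compounds in DMSO were pin-transferred onto CYP3A4 enzyme-substrate mix and held 10 min at room temperature. NADPH regenerating solution started the reaction for 1 h; luciferin detection reagent stopped it, and luminescence was read after 20 min.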
# [13] = biological target: Nuclear receptor subfamily 1 group I member 2 (Rattus norvegicus) (UniProt Q9R1A7); assay: Rat pregnane X receptor (rPXR) activation by small molecules, qHTS assay (AID 1346983); settings: rPXR luciferase reporter cells, One-Glo luminescence, 24 h; stronger effect = higher value; further: nearly all actives have a fitted effect of over 20% in size
# Sequence of Nuclear receptor subfamily 1 group I member 2 (Rattus norvegicus) (Q9R1A7 whole entry, looked up): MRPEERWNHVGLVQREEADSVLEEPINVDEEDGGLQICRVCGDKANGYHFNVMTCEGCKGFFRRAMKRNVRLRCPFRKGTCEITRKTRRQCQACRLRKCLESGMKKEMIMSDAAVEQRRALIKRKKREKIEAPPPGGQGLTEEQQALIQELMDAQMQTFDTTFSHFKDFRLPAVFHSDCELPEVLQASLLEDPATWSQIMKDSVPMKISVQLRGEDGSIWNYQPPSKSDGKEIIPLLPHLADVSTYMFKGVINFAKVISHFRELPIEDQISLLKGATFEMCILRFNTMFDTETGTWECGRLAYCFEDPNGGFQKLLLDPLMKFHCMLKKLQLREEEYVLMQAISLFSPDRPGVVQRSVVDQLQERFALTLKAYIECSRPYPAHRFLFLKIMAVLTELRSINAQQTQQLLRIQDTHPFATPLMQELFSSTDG
# Summary of the method: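 Luminescent readout (One-Glo luciferase, 30 min room temperature) followed 24 hr compound treatment at 37 C of rPXR cells plated 2,000 per well and preincubated 5hr; qHTS format with compounds delivered in DMSO.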
# [14] = biological target: Nuclear receptor subfamily 1 group I member 2 (Homo sapiens) (UniProt O75469); assay: Human pregnane X receptor (PXR) activation by small molecules, qHTS assay (AID 1346985); further: nearly all actives have a fitted effect of over 40% in size
# Summary of the method: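 DPX-2 cells (HepG2 co-transfected with a PXR response element and a CYP3A4-promoter luciferase construct) were seeded at 2,000 per well, rested 5 hr at 37C, then exposed to DMSO-dissolved compounds for 24 hr. Activation was read as luciferase luminescence.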
Compound,Potency [1],Potency [2],Potency [3],Potency [4],Potency [5],Potency [6],Potency [7],Potency [8],Potency [9],Potency [10],Potency [11],Potency [12],max activation [13],Potency [14]
CCCCOCCOC(=O)c1ccccc1C(=O)OCCOCCCC,inactive,inactive,inactive,inactive,inactive,59.8 µM (active) and inactive,31 µM (active) and 25.2 µM (active),3.48 µM (active) and 1.78 µM (active),6.95 µM (active) and 7.1 µM (active),19.6 µM (active) and 15.9 µM (active),inactive,12.4 µM (active) and 17.8 µM (active),–,–
CN(C)c1ccc(C(=C2C=CC(=[N+](C)C)C=C2)c2ccccc2)cc1,2.37 µM (active) [middle of 4 runs],4.33 µM (active) and 5.31 µM (active) and 5.96 µM (active),596 nM (active) [middle of 4 runs],5.96 µM (active) and 3.35 µM (active),19.3 µM (active) and 13.3 µM (active) and 23.7 µM (active),–,7.97 µM (active) and 13.8 µM (active) and 15.5 µM (active),–,–,15.9 µM (active) and 13.8 µM (active),4.25 µM (active) [middle of 4 runs],–,11.8% (inactive),inactive
Nc1ccc(O)cc1,56.6 µM (active) and inactive,inactive,56.6 µM (active),inactive,56.6 µM (active) and inactive,inactive,37 µM (active),20.8 µM (active) and 34.7 µM (active),26.2 µM (active) and 34.7 µM (active),–,inactive,37 µM (active),–,–
CCN(CC)C(=O)Nc1ccc(OCC(O)CNC(C)(C)C)c(C(C)=O)c1 (stereo not drawn),inactive,inactive,inactive,inactive,inactive,–,–,inactive,inactive,inactive,inactive,inactive,1.62% (inactive),inactive
CC(C(O)c1ccc(O)cc1)N1CCC(Cc2ccccc2)CC1 (stereo not drawn),inactive,inactive,inactive,inactive,inactive,–,–,–,inactive,inactive,6.01 µM (active),inactive,-2.92% (inactive),inactive
CNC1(C)C2CCC(C2)C1(C)C (stereo not drawn),inactive,inactive,inactive,inactive,inactive,inactive,inactive,–,inactive,inactive,inactive,inactive,–,–
CC(=O)Nc1ccc(C(=O)CCl)cc1,inactive and 61.1 µM (active),inactive,54.8 µM (active) and 17.2 µM (active),inactive,inactive,21.8 µM (active) and 24.3 µM (active),–,inactive and 79.6 µM (active),63.3 µM (active),31.7 µM (active),inactive,inactive,–,–
CCCCCCCCCCCCCC[P+](CCCC)(CCCC)CCCC,6.31 µM (active) and 13.7 µM (active),48.6 µM (active),2.42 µM (active) and 7.7 µM (active),inactive,54.2 µM (active),–,223 nM (active) and 399 nM (active),56.1 µM (active) and 39.9 µM (active),28.1 µM (active) and 50.2 µM (active),70.6 µM (active) and 79.6 µM (active),194 nM (active) and 275 nM (active),inactive,–,–
NC(N)=Nc1nc(CSCC/C(N)=N/S(N)(=O)=O)cs1,inactive,inactive,inactive,inactive,inactive,inactive,inactive,inactive,inactive,inactive,–,inactive,–,–
Cc1c(O)cccc1C(=O)N[C@@H](CSc1ccccc1)[C@H](O)CN1C[C@H]2CCCC[C@H]2C[C@H]1C(=O)NC(C)(C)C,16.8 µM (active) and 13.3 µM (active),66.8 µM (active),5.95 µM (active) and 10.6 µM (active),inactive,11.9 µM (active) and 13.3 µM (active),–,8.71 µM (active) and 15.5 µM (active),9.77 µM (active),19.5 µM (active) and 24.5 µM (active),inactive,inactive,–,–,–
C#CC(C)(CC)OC(=O)c1ccccc1C(=O)O (stereo not drawn),inactive,inactive,inactive,inactive,inactive,inactive,inactive,inactive,inactive,inactive,inactive,inactive,–,–
CC1=C(C=O)C(C)(C)CC=C1,inactive,inactive,inactive,inactive,inactive,inactive,inactive,–,inactive,inactive,inactive,–,–,–
CCCCCC(=O)O[C@]1(C(C)=O)CC[C@H]2[C@@H]3CCC4=CC(=O)CC[C@]4(C)[C@H]3CC[C@@]21C,43 µM (active),inactive,60.7 µM (active) and 33.5 µM (active),inactive,60.7 µM (active),–,6.28 µM (active) and inactive,17.7 µM (active) and 17.4 µM (active),7.91 µM (active) and 11 µM (active),inactive,19.4 µM (active),–,–,–
Cc1cc(C2(c3cc(C)c(O)cc3C)OS(=O)(=O)c3ccccc32)c(C)cc1O,35.5 µM (active) and 13.7 µM (active),inactive,30.6 µM (active) and 13.7 µM (active),inactive,30.6 µM (active) and 19.3 µM (active),–,39.9 µM (active),7.97 µM (active) and 17.8 µM (active),5.03 µM (active) and 7.96 µM (active),31.7 µM (active),inactive,2 µM (active) and 2.52 µM (active),–,–
